# Assay results as given in paper PMC3404119, “Topology and Dynamics of the Zebrafish Segmentation Clock Core Circuit”.
# Molecular target: T1, Her1-GFP homodimer (zebrafish (Danio rerio), UniProt Q90463 1-328)
# T1 sequence: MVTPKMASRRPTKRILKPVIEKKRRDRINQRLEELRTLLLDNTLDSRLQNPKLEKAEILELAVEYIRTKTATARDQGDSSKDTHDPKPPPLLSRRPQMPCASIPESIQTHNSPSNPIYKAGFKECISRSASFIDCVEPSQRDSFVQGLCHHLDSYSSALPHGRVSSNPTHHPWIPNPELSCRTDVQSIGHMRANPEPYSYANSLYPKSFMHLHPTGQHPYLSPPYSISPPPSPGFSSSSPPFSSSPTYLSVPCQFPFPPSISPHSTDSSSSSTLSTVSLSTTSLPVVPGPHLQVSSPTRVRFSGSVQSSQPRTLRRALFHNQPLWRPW
# Test: MITOMI; PPARgamma-mCherry co-present (non-interacting control); TnT SP6 wheat germ expression extract on MITOMI chip, 3 h at room temperature; salt and pH not stated; PBS used for washing; high values mean tight binding
# Conditions: protein: ivt; tags: C-terminal GFP; chain copies: 2; label: Cy5; dsDNA, one strand shown
row,Sequence,binding signal
1,GCCCACGCGCCG,0.119 ± 0.00729 relative affinity (strongest site = 1)
2,AGGCGCGTGGTG,0.077 ± 0.00506 relative affinity (strongest site = 1)
3,TGTCGCGTGCCA,0.597 ± 0.0246 relative affinity (strongest site = 1)
4,TGCCGCGTGCAC,0.033 ± 0.00214 relative affinity (strongest site = 1)
5,CGACACGCGGTG,0.0408 ± 0.00225 relative affinity (strongest site = 1)
6,TGGCACGTGTCC,1 ± 0.0321 relative affinity (strongest site = 1)
7,TGACGCGTGTGA,0.118 ± 0.00595 relative affinity (strongest site = 1)
8,CTCCACGTGCCC,0.269 ± 0.00665 relative affinity (strongest site = 1)
9,CAACACGGGGTG,0.026 ± 0.00978 relative affinity (strongest site = 1)
10,AAGCACGTGATC,0.0423 ± 0.00127 relative affinity (strongest site = 1)
11,AGCCTCGTGTAA,0.0363 ± 0.00627 relative affinity (strongest site = 1)
12,TTCCACGGGTCT,0.0411 ± 0.00212 relative affinity (strongest site = 1)
13,AGCCACGTGGCT,0.57 ± 0.0193 relative affinity (strongest site = 1)
14,TGCCGCGTGCCG,0.216 ± 0.0104 relative affinity (strongest site = 1)
15,CGGCGCGTGCCA,0.73 ± 0.0316 relative affinity (strongest site = 1)
16,CCGCGCGTGCCA,0.279 ± 0.0129 relative affinity (strongest site = 1)
17,TTCCACGAGAAA,0.0129 ± 0.000672 relative affinity (strongest site = 1)
18,GGGCGCGTGCCG,0.576 ± 0.0101 relative affinity (strongest site = 1)
19,GCCCACGGGCCC,0.144 ± 0.0313 relative affinity (strongest site = 1)
20,ATCCACGTGTCC,0.303 ± 0.0145 relative affinity (strongest site = 1)
21,AGACACGCGCTA,0.118 ± 0.00385 relative affinity (strongest site = 1)

# Molecular target: T2, Her7 (coupled to chip, Fig 2D);Hes6-mCherry (zebrafish (Danio rerio);zebrafish …, UniProt Q9I9K1;Q6P0J1 1-206;1-226, |)
# T2 sequence 1: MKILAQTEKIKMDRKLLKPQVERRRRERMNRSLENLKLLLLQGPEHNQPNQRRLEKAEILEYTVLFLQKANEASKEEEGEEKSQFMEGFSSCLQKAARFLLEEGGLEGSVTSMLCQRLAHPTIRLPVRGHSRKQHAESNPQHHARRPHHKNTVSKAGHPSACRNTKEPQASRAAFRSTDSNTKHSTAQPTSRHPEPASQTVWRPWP
# T2 sequence 2: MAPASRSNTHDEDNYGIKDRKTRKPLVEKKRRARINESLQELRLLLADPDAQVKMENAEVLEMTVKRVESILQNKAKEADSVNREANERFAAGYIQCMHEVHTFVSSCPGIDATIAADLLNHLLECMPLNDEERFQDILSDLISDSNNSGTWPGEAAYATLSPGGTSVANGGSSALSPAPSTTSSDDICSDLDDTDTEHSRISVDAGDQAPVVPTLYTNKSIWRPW
# Test: MITOMI; Her7:Hes6 heterodimer, Her7 coupled to chip and Hes6-mCherry in solution; TnT SP6 wheat germ expression extract on MITOMI chip, 3 h at room temperature; salt and pH not stated; PBS used for washing; high values mean tight binding
# Conditions: protein: ivt;ivt; copies: 1;1; label: Cy5; dsDNA, one strand shown
row,Sequence,binding signal
1,GCCCACGCGCCG,0.168 ± 0.00251 relative affinity (strongest site = 1)
2,AGGCGCGTGGTG,0.157 ± 0.00403 relative affinity (strongest site = 1)
3,TGTCGCGTGCCA,0.531 ± 0.00964 relative affinity (strongest site = 1)
4,TGCCGCGTGCAC,0.163 ± 0.00188 relative affinity (strongest site = 1)
5,CGACACGCGGTG,0.0849 ± 0.00174 relative affinity (strongest site = 1)
6,TGGCACGTGTCC,1 ± 0.0512 relative affinity (strongest site = 1)
7,TGACGCGTGTGA,0.387 ± 0.0053 relative affinity (strongest site = 1)
8,CTCCACGTGCCC,0.297 ± 0.00926 relative affinity (strongest site = 1)
9,CAACACGGGGTG,0.0311 ± 0.0032 relative affinity (strongest site = 1)
10,TCACACCTGTGCAG,0.02 ± 0.00133 relative affinity (strongest site = 1)
11,AAGCACGTGATC,0.0912 ± 0.0018 relative affinity (strongest site = 1)
12,AGCCTCGTGTAA,0.0516 ± 0.00244 relative affinity (strongest site = 1)
13,TTCCACGGGTCT,0.0587 ± 0.00207 relative affinity (strongest site = 1)
14,AGCCACGTGGCT,0.347 ± 0.00813 relative affinity (strongest site = 1)
15,TGCCGCGTGCCG,0.369 ± 0.00323 relative affinity (strongest site = 1)
16,CGGCGCGTGCCA,0.959 ± 0.0356 relative affinity (strongest site = 1)
17,CCGCGCGTGCCA,0.516 ± 0.0179 relative affinity (strongest site = 1)
18,TTCCACGAGAAA,0.0286 ± 0.00127 relative affinity (strongest site = 1)
19,GGGCGCGTGCCG,0.748 ± 0.021 relative affinity (strongest site = 1)
20,GCCCACGGGCCC,0.0279 ± 0.00171 relative affinity (strongest site = 1)
21,ATCCACGTGTCC,0.256 ± 0.00386 relative affinity (strongest site = 1)
22,AGACACGCGCTA,0.2749 ± 0.00267 relative affinity (strongest site = 1)
